Compound activity deposited in PubChem BioAssay by National Center for Advancing Translational Sciences (NCATS).
PNC inhibitor: High Content Assay for Compounds that inhibit the Assembly of the Perinucleolar Compartment | PC3M PTB-GFP, PNC prevalence imaging, 16 h; hits give low values | activity change (PNC), negative = inhibition, % at 10 µM | 3.1% of 140,000 active;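 active means readout at or below -70, meaning at least 70% loss of cells showing the perinucleolar compartment, a nuclear body marking cancer cells; inconclusive means readout between -30 and a set limit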
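Read-out is percentage of cells bearing a perinucleolar compartment, from automated 20x imaging of fixed, Hoechst-stained PC3M PTB-GFP cells. Cells were seeded 4 h, then exposed 16 h to compound (23 nl of library stock) in duplicate plates.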
HPGD block: qHTS Assay for Inhibitors of HPGD (15-Hydroxyprostaglandin Dehydrogenase). purified HPGD, NADH fluorescence kinetic, PGE2 substrate. Potency, µM, most hits filed as inhibitors. 15-hydroxyprostaglandin dehydrogenase [NAD(+)] (Homo sapiens), P15428. 4.3% of 150,000 active
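NADH formation kinetics: reaction with 30 uM PGE2 and 1 mM NAD+ (final), 20 nM enzyme, Tris-HCl pH 8 with Tween 20, after 15 min compound preincubation at room temperature. Fluorescence change, last versus first of five reads.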
LMNA splice mod: qHTS Assay for Modulators of Lamin A Splicing; HeLa LMNA splicing GFP/RFP minigene ratio, 48 h; AID 1487, 2009; 0.01% of 200,000 active; Potency, µM (top dose mostly 46.1 µM), usual class: inhibitors; active means well fitted inhibition curve with a large enough effect in the signal ratio, with a control signal flat, not every such curve was filed as active; inconclusive means small, poorly fitted or top-dose-only effect, or effect the other way, or a change in a side signal; the % refers to the signal ratio
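S3 HeLa stable clones carrying a lamin A-EGFP splicing minigene plus DsRed2 were seeded at 600 cells/well in Opti-MEM with 2% FBS, pin-dosed and incubated 48 h at 37°C. Acumen cytometry (488 nm) gave the GFP/RFP total-intensity ratio.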
12-hLO inh: qHTS Assay for Inhibitors of 12-hLO (12-human lipoxygenase); Potency, µM (titrated, usually from 57.1 µM), usual class: inhibitors; purified 12-hLO, xylenol orange hydroperoxide absorbance; Polyunsaturated fatty acid lipoxygenase ALOX12 (Homo sapiens), P18054; AID 1452, 2008; 0.12% of 150,000 active; active means well fitted inhibition curve with a large enough effect; inconclusive means small, poorly fitted or top-dose-only effect; further: nearly all actives have a fitted effect of over 55% in size
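Purified human 12hLO (150 nM final) was preincubated with compounds for 15 min at room temperature in 25 mM Hepes pH 7.0, 0.01% Triton X-100, then reacted with 40 uM arachidonic acid for 30 min. Hydroperoxide was detected with ferrous iron/xylenol orange.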
ALDH1A1 inh: qHTS Assay for Inhibitors of Aldehyde Dehydrogenase 1 (ALDH1A1) | Aldehyde dehydrogenase 1A1 (Homo sapiens), P00352 | Purified ALDH1A1, NADH fluorescence, propionaldehyde substrate | Potency, µM (top dose mostly 75.3 µM), actives largely listed as inhibitors | 7.3% of 220,000 active | AID 1030, 2008
Target sequence (P00352 whole entry, looked up): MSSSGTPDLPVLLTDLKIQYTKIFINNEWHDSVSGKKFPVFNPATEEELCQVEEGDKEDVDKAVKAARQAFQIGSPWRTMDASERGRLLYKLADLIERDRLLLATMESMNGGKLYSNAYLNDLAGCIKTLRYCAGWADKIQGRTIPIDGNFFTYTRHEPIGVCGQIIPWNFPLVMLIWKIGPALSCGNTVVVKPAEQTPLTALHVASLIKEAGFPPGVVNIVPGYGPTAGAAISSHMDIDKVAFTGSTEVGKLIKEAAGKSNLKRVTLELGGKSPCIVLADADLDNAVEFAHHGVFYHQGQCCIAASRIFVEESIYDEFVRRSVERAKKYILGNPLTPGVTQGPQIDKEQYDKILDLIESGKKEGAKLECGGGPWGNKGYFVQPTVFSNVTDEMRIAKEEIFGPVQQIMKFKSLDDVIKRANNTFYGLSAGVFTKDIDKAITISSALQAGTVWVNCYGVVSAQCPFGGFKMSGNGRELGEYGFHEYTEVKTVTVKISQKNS
Hits are given with their value; - = inactive; ? = inconclusive; . = no result shown; [ ] = another dose, or the depositor's remark. The list is not random: actives were taken first. Their share in the collection is about 10%. Unless noted, the call rests on the fitted dose curve; in most records, active means well fitted inhibition curve with a large enough effect (not every such curve was filed as active); inconclusive means small, poorly fitted or top-dose-only effect, or another doubt; inactive means no such curve, though single readings can be large or run the other way.

SMILES	PNC inhibitor	HPGD block	LMNA splice mod	12-hLO inh	ALDH1A1 inh
O=C(CSc1nnc2c(n1)[nH]c1ccccc12)Nc1ccc(N2CCOCC2)cc1	.	.	?	.	22µM
COC(=O)c1ccc2c(=O)n(CCN3CCOCC3)c(=S)[nH]c2c1	-100.5	-	-	-	3.98µM
O=C(O)c1ccc(COc2ccccc2[N+](=O)[O-])o1	?	-	-	-	-
Nc1nc(NCc2ccco2)nc(N2CCCCCC2)c1[N+](=O)[O-]	-	-	?	-	1.6µM
O=C1C(Cl)=C(NCCCN2CCOCC2)C(=O)N1CCc1ccccc1	-	-	-	-	7.9µM
Cc1nn(Cc2ccccc2)c2c1C(c1ccc(Cl)cc1)C(C#N)=C(N)O2 (stereo not drawn)	?	1µM	-	-	?
COc1ccc2c(c1)-c1nc(/N=C/c3cccc(OC)c3O)sc1CC2	-	-	-	-	11µM
Cn1cccc1CC(=O)NNC(=S)Nc1ccccc1Cl	-	11µM	-	-	?
COc1ccc(C)cc1NC(=O)COCc1cc(-c2ccc(F)cc2)on1	.	.	-	.	.
COc1ccccc1OCCCOc1c(Cl)cc(C)cc1Cl	-	14µM	-	-	-
COC(=O)C1NN=C(C(=O)c2ccccc2)C1c1ccccc1 (stereo not drawn)	-	-	-	-	?
CCOC(=O)c1c(C)oc2nc(C)nc(NCc3ccc(F)cc3)c12	.	.	-	.	.
COc1ccc(-n2c(SCC#N)nnc2-c2ccc(NS(=O)(=O)c3ccc(C)cc3)cc2)cc1	?	14µM	-	-	?
COc1ccc(CCNC(=O)CCCOc2ccc(C)cc2)cc1OC	-	-	?	-	28µM
COc1ccc(-c2nc(=S)[nH][nH]2)cc1	-	13µM	-	-	13µM
O=C1Nc2cc(Cl)ccc2Oc2cc(Oc3ccccc3)ccc21	.	.	-	.	.
CC(C)Cn1c(=S)[nH]c2cc(Cl)ccc21	.	.	-	.	8.9µM
Cc1cc(C)n(C(=O)c2cc3c(s2)CCCC3)n1	-	-	-	-	20µM
CC1CCN(C(=O)CSc2nc3ccccc3c(=O)[nH]2)CC1	.	.	-	.	?
CCCCN(C)C(=O)c1sc2ncn(CC)c(=O)c2c1C	-	15.8µM	-	-	-
Cc1nnc(SCc2nnc(-c3cccs3)o2)n1Cc1ccccc1	.	.	-	.	12.6µM
O=C(CN1CCCCC1)Nc1ccc(S(=O)(=O)N2CCOCC2)cc1	-	-	-	-	-
Fc1ccc(-c2nnc(CSc3nnc(-c4cccs4)o3)o2)cc1	?	?	-	-	-
O=c1cc(CN2CCN(c3ccc(O)cc3)CC2)nc2scc(-c3ccccc3)n12	.	.	.	.	14µM
CCOc1cc(C2NC(=S)NC(C)=C2C(=O)Nc2ccc(OC)cc2)ccc1O (stereo not drawn)	?	-	-	-	?
SMILES	PNC inhibitor	HPGD block	LMNA splice mod	12-hLO inh	ALDH1A1 inh
Cc1ccc(S(=O)(=O)N[C@H]2COC(=O)[C@H](C)COC(=O)C/C=C\[C@H]2C)cc1	.	.	.	.	-[13.5 µM]
CCC(CC)C(=O)Nc1ccc2nc(SCC(=O)N3CCOCC3)sc2c1	.	.	-	.	.
CCn1c([N+](=O)[O-])nc2c1c(=O)[nH]c(=O)n2C	.	.	?	.	16µM
COc1cc(OC)c(NC(=O)CC(C)S(=O)(=O)c2ccc3c(c2)NC(=O)CO3)cc1Cl (stereo not drawn)	.	.	-	.	.
CCOc1ccccc1NC(=O)c1ccc(F)c(S(=O)(=O)NCc2ccc3c(c2)OCO3)c1	.	.	-	.	.
Cc1ccc2cc(C(c3nnnn3Cc3ccccc3)N3CCc4ccccc43)c(=O)[nH]c2c1 (stereo not drawn)	-	-	-	-	18µM
CC(=C/C=C/C(C)=C/C=C/C=C(C)/C=C/C=C(C)/C=C/C(=O)O)/C=C/C(=O)O	.	-	.	-	-
CCOC(=O)c1cc(C(C)(C)C)oc1CN	?	-	-	-	-
CN1N=C(c2ccc(F)c(F)c2)CSC1=NCc1ccccc1	.	.	?	.	-
Cc1ccc2[nH]c3c(c2c1)CN(C(=O)CN1CCN(c2ccccc2F)CC1)CC3	-	-	-	-	8.9µM
O=C(Nc1ccccc1)N1CC2(CCN(C(=O)c3ccncc3)CC2)C1	.	-	.	-	-
CCOc1ccc(NC(=O)CSc2nccn2-c2cccc(C)c2C)cc1	.	.	-	.	.
O=C(c1ccc(COc2ccccc2[N+](=O)[O-])o1)N1CCCCCC1	?	25µM	-	-	-
CCOc1c(OC(C)=O)ccc(/C=C2\N=C(SCC)SC2=O)c1[N+](=O)[O-]	-	10µM	-	-	?
C#CCN1C(=O)C(O)(CC(=O)c2ccc(OC)c(OC)c2)c2ccccc21 (stereo not drawn)	?	-	-	-	0.35µM
